According to PubChem BioAssay AID651640 (Broad Institute, 2012):
Several values for one entry are separate records, joined by “and”; a condition that tells them apart may be missing. Equal values may be shown once. The whole screen tested about 350,000 compounds, of which about 6,000 (1.7%) were called active. Not shown: some 5% with an inconclusive outcome. The sample as a whole holds a higher share of actives than the screen did. Values without a mark were called inactive. Rule as the data show it: active = CPE inhibition above about 20% (passing the limit was not always enough); inconclusive = no clear call, values can overlap the other calls; tested in BHK-21 cells.

assay: protection of cells from dengue 2 killing – plate reader, single concentration, primary screen (AID 651640); details: DENV2-infected cells, cytopathic effect rescue, at 9.99 µM, active compounds read high;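 also: 0% = median of neutral control wells and 100% = median of positive control wells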

Row | SMILES | CPE inhibition
1 | C[C@@H]1CN([C@H](C)CO)S(=O)(=O)c2ccc(Br)cc2O[C@@H]1CN(C)Cc1cncnc1 | 19.1%
2 | Cc1noc(C)c1NC(=O)Nc1ccc2c(c1)C(=O)N([C@H](C)CO)C[C@H](C)[C@H](CN(C)C(=O)C1CCCCC1)OCCCC[C@@H](C)O2 | -8%
3 | CO[C@@H]1CN(C)C(=O)c2cc(NS(=O)(=O)c3ccccc3)ccc2OC[C@@H](C)N(C(=O)NC(C)C)C[C@@H]1C | 10.4%
4 | C/C=C(\C)C(=O)NCCN1C2=NC[C@H](Cc3ccc(O)cc3)N2C[C@@H]1Cc1ccc(OC)cc1 | 77.3% (active)
5 | O=C(Nc1nccs1)[C@@H]1[C@@H](CO)[C@@H]2Cn3c(ccc(-c4cccnc4)c3=O)[C@@H]2N1CC1CC1 | -4.43%
6 | COCC#Cc1cnc2c(c1)C(=O)N([C@@H](C)CO)C[C@@H](C)[C@@H](CN(C)C(=O)Nc1ccccc1OC)O2 | 8.53%
7 | O=C(c1cccnc1)N1CC[C@H]2[C@H](CO)Nc3ccc(-c4ccc(F)cc4)cc3[C@H]21 | 1.83%
8 | C/C=C/c1ccc([C@@H]2[C@@H](CN(C)C(C)=O)N(C(=O)C3CC3)[C@H]2CO)cc1 | 41.4% (active)
9 | COc1ccc(NC(=O)N(C)C[C@@H]2OCCCC[C@@H](C)Oc3ccc(NC(=O)NC4CCCCC4)cc3C(=O)N([C@H](C)CO)C[C@@H]2C)cc1 | 1.54% and 2.7%
10 | COc1ccc(NC(=O)Nc2ccc3c(c2)C(=O)N([C@@H](C)CO)C[C@@H](C)[C@@H](CN(C)C(=O)CCCN(C)C)OCCCC[C@@H](C)O3)cc1 | -1%
11 | COc1ccc(C#Cc2cnc3c(c2)C(=O)N([C@H](C)CO)C[C@H](C)[C@@H](CN(C)C)O3)cc1 | 19.9%
12 | Cc1ccc(-c2ccc([C@H]3[C@H](CO)N4CCCCN(Cc5cncnc5)C[C@@H]34)cc2)cc1 | -2.12%
13 | O=C(NNC(=O)c1ccccc1O)c1ccccc1O | 48.5% (active)
14 | CC=Cc1ccc2n(c1=O)C[C@H]1[C@H](CO)[C@@H](C(=O)N3CCCCC3)N(Cc3ccccn3)[C@@H]21 (mixture of isomers) | 14.3%
15 | COCC(=O)N(C)C[C@@H]1Oc2cc(C#Cc3cccnc3)ccc2S(=O)(=O)N([C@H](C)CO)C[C@H]1C | 0.786%
